Measured values: PubChem BioAssay AID652054 (National Center for Advancing Translational Sciences (NCATS), 2013)
Screen size: about 360,000 compounds; about 9,100 (2.5%) were called active. Not shown: some 4% with an inconclusive outcome. For the sample, actives were picked, then their nearest neighbours and some compounds at random. Values without a mark were called inactive. Cut-off read from the data, not from the text of the source: active = max response below about -50%; inconclusive = no clear call, values can overlap the other calls; inactive = above that.

biological target: D(3) dopamine receptor (Homo sapiens) (UniProt P35462); assay: qHTS of D3 Dopamine Receptor Antagonist: qHTS; details: D3R cells, DiscoveRx beta-arrestin luminescence, antagonist mode; hits give low values
Procedure, shortened: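 Cells plated overnight at 1500 cells/well, then exposed to library compounds with dopamine controls for 90 minutes at 37 degrees C. DiscoveRx reagent added for 30–60 minutes at room temperature; luminescence read, quantitative HTS format.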
% is set by controls: 0 for no effect and ±100 for the full control effect.

D(3) dopamine receptor (Homo sapiens), sequence (P35462 whole entry, looked up): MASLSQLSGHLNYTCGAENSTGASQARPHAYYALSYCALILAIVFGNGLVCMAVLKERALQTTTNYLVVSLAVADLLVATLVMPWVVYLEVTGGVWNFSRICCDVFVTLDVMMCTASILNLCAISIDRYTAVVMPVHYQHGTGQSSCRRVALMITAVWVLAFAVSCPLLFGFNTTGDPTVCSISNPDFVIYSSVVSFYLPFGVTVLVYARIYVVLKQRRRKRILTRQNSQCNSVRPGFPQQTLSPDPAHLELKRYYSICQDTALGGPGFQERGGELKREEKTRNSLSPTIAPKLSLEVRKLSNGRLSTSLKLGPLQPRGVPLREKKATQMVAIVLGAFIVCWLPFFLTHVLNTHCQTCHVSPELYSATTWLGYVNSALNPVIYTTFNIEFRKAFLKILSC

SMILES | max response, negative = inhibition
Cc1ccc(S(=O)(=O)N2CCN(C)CC2)cc1 | 7.28%
CCOc1ccccc1C(=O)NC1CC2CCCC(C1)N2Cc1ccccc1 (stereo not drawn) | -77.3% (active)
Cc1ccc(C(=O)NC(C)C(c2cccs2)N2CCOCC2)cc1C (stereo not drawn) | -24.7%
O=C(NCCc1ccccc1)/C(=C\c1ccc([N+](=O)[O-])cc1)NC(=O)c1ccccc1 | 9%
O=CN1CCN(C2CC(=O)N(c3ccc4c(c3)OCO4)C2=O)CC1 (stereo not drawn) | -17.5%
Nc1ncnc2c1ncn2[C@@H]1O[C@H](C(=O)N2CCSC2)[C@@H](O)[C@H]1O | -26.3%
Cc1ccc([C@H]2N[C@]3(CCCN(CC4CCCCC4)C3=O)[C@H]3C(=O)N(Cc4ccccc4)C(=O)[C@@H]23)cc1 | 0.653%
Cc1cc(C)cc(NC(=O)C2CCCN2S(=O)(=O)c2cccc3cccnc23)c1 (stereo not drawn) | -1.4%
CCN1CCCC1CNC(=O)c1ccc2c(c1)NC(=O)/C(=C\c1ccccc1F)S2 (stereo not drawn) | -21.4%
CC1(C(=O)NCc2ccc3c(c2)OCO3)CCN1CCc1ccccc1 (stereo not drawn) | -10.3%
CN(Cc1ccccc1)C(=O)[C@@H]1CCCN1C(=O)[C@@H]1CCCN1C(=O)c1c(F)cccc1F | -11.2%
O=[N+]([O-])c1ccccc1S(=O)(=O)Nc1cccc2cccnc12 | -72% (active)
COCCNc1nc(Nc2ccccc2Cl)c2sc(-c3ccccc3)cc2n1 | 14.1%
CC1(C)CC(=O)C=C(c2ccc(COC(=O)c3cc(F)cc(F)c3)cc2)C1=O | -13.6%
O=C(Nc1cc(S(=O)(=O)N2CCOCC2)ccc1Cl)c1cc(=O)c2ccccc2o1 | 17%
CCCCc1ccc(S(=O)(=O)NC(=O)C2(C)CCN2C(=O)c2c(C)noc2C)cc1 (stereo not drawn) | 0%
O=C(NCc1ccc(F)cc1)c1cc(C2CCCCN2C(=O)C2CCCCC2)on1 (stereo not drawn) | 2.42%
CCOC(=O)C(C)n1cnc2c(nnn2-c2ccc(F)cc2)c1=O (stereo not drawn) | -1.26%
O=C(NCc1ccccc1)C(c1ccc(F)cc1)N1CCN(C(=O)C2CCCO2)CC1 (stereo not drawn) | 29.8%
OC(COc1ccccc1)CN1CCN(c2cccc(Cl)c2)CC1 (stereo not drawn) | -51.8% (active)
Fc1ccc(Cn2nnnc2C(c2cccs2)N2CCCCCC2)cc1 (stereo not drawn) | 10.3%
O=C(NCc1ccc2c(c1)OCO2)C12CC3CC(CC(C3)C1)C2 | 10.5%

SMILES | max response, negative = inhibition
COc1ccc(NC(=O)C[C@H]2C(=O)N(CCc3ccccc3)C[C@@H]2C)cc1 | 1.09%
CCCCOCCCNC(=O)C[C@@H]1C[C@@]2(C(=O)OCC)CCCC=C2N(CCC2=CCCCC2)C1=O | 2.81%
Cc1cc(S(=O)(=O)Nc2ccc(C(=O)NCC(c3ccco3)N3CCCC3)cc2)ccc1F (stereo not drawn) | 1.86%
O=C(Nc1ccc(CSc2ccccc2)cc1)c1ccc(CN2CCOCC2)cc1 | 2.28%
COc1ccc(N2CCN(C(=O)CNC(=O)c3ccc(Br)o3)CC2)cc1 | 4.35%
CC1CCCCN1S(=O)(=O)c1ccc(C(=O)Nc2nnc(-c3cccs3)o2)cc1 (stereo not drawn) | -63.3% (active)
CC(=O)Nc1cc(-c2ccc(N3CCN(C)CC3)cc2)cn2c(-c3ccc(F)cc3)cnc12 | -13.9%
CC(NCc1nc2ccccc2n1C)C12CC3CC(CC(C3)C1)C2 (stereo not drawn) | -77.6% (active)
O=C(Nc1ccccc1)N1CCN(Cc2ccccc2)CC1 | -70.6% (active)
Cc1cc(OC(C)C(=O)NC2CC(C)(C)NC(C)(C)C2)c2c(C)cc(=O)oc2c1 (stereo not drawn) | 7.98%
CCOc1cc2[nH]c(=O)n(Cc3ccc(C(=O)NCCCN4CCCC4=O)cc3)c(=O)c2cc1OCC | 6.17%
COc1ccc([C@H]2CC(=O)C=C(c3ccc(C)cc3)C2)cc1 | -60.5% (active)
COc1ccccc1-c1sc2ccccc2c1-c1ccc(Br)nc1 | -14.1%
COc1cc(NS(=O)(=O)c2ccc3ccccc3c2)c2ncccc2c1 | -25.7%
Cc1ccc2c(c1)C1CN(C)CCC1N2C(=O)c1ccccc1NS(=O)(=O)c1ccc(F)cc1C (stereo not drawn) | -23.3%
C=CCN(CC=C)CCOc1ccccc1[N+](=O)[O-] | -52.4% (active)
CCN(CC(=O)Nc1c(F)cccc1F)C(=O)c1ccc(Sc2nncn2C)c([N+](=O)[O-])c1 | 2.59%
COc1ccc(OC)c(C(O)c2ncc(-c3cccc(C(F)(F)F)c3)[nH]2)c1 (stereo not drawn) | -26%
CCc1nc2c(OCCOc3ccccc3)cccn2c1N(C)C(=O)c1ccc(OC)cc1 | -76.4% (active)
COc1cccc(CC2(CO)CCCN(Cc3ccc(OC(F)F)cc3)C2)c1 (stereo not drawn) | 8.8%
Cc1c(NC(=O)c2coc(=O)c(Br)c2)c(=O)n(-c2ccccc2)n1C | -83.3% (active)
O=C(NCc1ccc(F)cc1)c1cc(C2CCCCN2C(=O)c2cccs2)on1 (stereo not drawn) | 12.8%

SMILES | max response, negative = inhibition
COc1ccc(-c2cc(NC=O)c3ncc(-c4cc(OC)c(OC)c(OC)c4)n3c2)c(OC)c1 | 36.6%
Oc1[nH]c2ccccc2c1N=Nc1c(F)c(F)c(F)c(F)c1F | 17.9%
CCOC(=O)C1C(C)C(C(C)(C)C)N(S(=O)(=O)c2ccc(C)cc2)C1c1ccccc1 (stereo not drawn) | 15.8%
Cc1ccc(C(=O)OCC(=O)NCc2ccc3c(c2)OCO3)s1 | 5.99%
N#Cc1ccc(-c2ccc3nccn3c2)cc1 | 21.2%
Nc1ccccc1-c1nc2ccncc2[nH]1 | -1.55%
CC(=O)NC1CC2CCCC(C1)N2CC(=O)Nc1ccccc1 (stereo not drawn) | -23%
CCc1ccc(OCC(O)CN2CCN(CCO)CC2)cc1 (stereo not drawn) | 18.7%
COc1ccccc1N1CCN(CC(=O)NC(=O)NCc2ccco2)CC1 | -22.2%
CN1CCN(c2ccc([N+](=O)[O-])c(Sc3nc4ccccc4[nH]3)c2)CC1 | -91.8% (active)
O=S(=O)(Nc1ccccc1Cl)c1cccc2nsnc12 | -8.87%
CCN(CCN(C)C)C(=O)c1ccc2nc(C)c(N(C)C(=O)CCc3ccccc3)n2c1 | 14.8%
CN1CCN(C(=O)c2ccc(NC(=O)c3ccc(Br)o3)cc2)CC1 | 23.3%
Cc1cccc(N(C(=O)Cn2nnc(-c3ccc(C)o3)n2)C(C(=O)NC2CCCC2)c2ccncc2)c1 (stereo not drawn) | 12.8%
COc1ccc(C(O)c2nc(-c3ccc(OC)nc3)cs2)cc1 (stereo not drawn) | -0.57%
Cc1ccc(NS(=O)(=O)c2ccc(N/N=C/c3ccccc3OCC(=O)O)c([N+](=O)[O-])c2)c(C)c1 | -17%
COc1ccc([C@H]2CC(=O)C[C@@H](CCn3cc(CC4CCCC4)nn3)O2)cc1 | 5.27%
Cc1cccc(OCC(=O)Nc2ccc(NC(=O)c3ccco3)c(C)c2)c1 | -6.83%
O=C(COc1ccc(Cl)cc1[N+](=O)[O-])N1CCCCC1 | -5.15%
COc1ccc(NC(=O)CCN2CCCC2)c(OC)c1 | -50.5% (active)
O=C(COc1ccccc1[N+](=O)[O-])NC1CC1 | 16.3%
CSc1ncnc2c1ncn2CCCNCC1CCCCC1 | -105% (active)

SMILES | max response, negative = inhibition
COc1ccc(C(CNC(=O)COc2ccc([N+](=O)[O-])cc2)N2CCCCC2)cc1 (stereo not drawn) | -74.5% (active)
O=C(C[n+]1cc(-c2ccc(Cl)c(Cl)c2)n2c1CCC2)c1cccs1 | -18.5%
COc1ccc(C(=O)NCCNc2ccc([N+](=O)[O-])cn2)cc1 | -27.5%
NC(=S)NN=Cc1ccc(OC(=O)COc2cc(Cl)c(Cl)cc2Cl)cn1 | 0.559%
CC1(C(=O)NS(=O)(=O)c2ccc(C#N)cc2)CCN1C(=O)c1ccc(C2CCCCC2)cc1 (stereo not drawn) | -14.3%
NC(=O)C1(Nc2ccccc2Cl)CCCC1 | -22%
CC(C)(C)S(=O)N1Cc2cc(C(=O)NCCCN3CCOCC3)nc(-c3cccc(-c4cc5ccccc5o4)c3)c2[C@H]1CCO (stereo partly drawn) | 9.3%
Cc1ccc(/C=N/NC(=O)COc2ccccc2-c2ccccc2)cc1 | 25.4%
CC(C(=O)O)n1cnc2sc3c(c2c1=O)CCCC3 (stereo not drawn) | 20%
COc1ccc(NC(=O)Nc2cccc3cccnc23)cc1 | -66.6% (active)
O=C(CN1CCN(C(=O)c2cccc(F)c2)CC1)Nc1ccccc1F | 137%
NC(CSC(c1ccccc1)(c1ccccc1)c1ccc(-c2ccccc2)cc1)C(=O)O (stereo not drawn) | 6.39%
CC(C)NC(=O)C1(C)CCCCN1Cc1cccc(C(F)(F)F)c1 (stereo not drawn) | 0%
CCC(C(=O)Nc1ccc2c(c1)OCCO2)c1ccccc1 (stereo not drawn) | -13.2%
CCNC(=O)C1(C)CCN(Cc2ccc(C(=O)OCC)o2)C1 (stereo not drawn) | -10.7%
CC1CC(C)CN(C/C=C/c2ccccc2[N+](=O)[O-])C1 (stereo not drawn) | -73.4% (active)
COc1ccccc1CNC(=O)CCCN1C(=O)NC2(CCCC2)C1=O | -13.5%
COC(=O)c1cc(OC)ccc1-c1ccc(OC)cc1 | -8.91%
CCN(CC)CCN(C(=O)c1cccc([N+](=O)[O-])c1)c1nc2ccc(OC)cc2s1 | 8.97%
O=C(CCS(=O)(=O)c1cccc2nsnc12)N1CCN(c2ccccc2F)CC1 | 1.65%
CC(=O)c1ccc(Nc2nc(C(N)c3ccccc3Cl)cs2)cc1 (stereo not drawn) | 0%
Cc1[nH]c2ccccc2c1C(=O)CN1CC(C)CC(C)C1 (stereo not drawn) | -3.3%
